Results from the supplement of paper PMC11732987, “Enantioselective OTUD7B fragment discovery through chemoproteomics screening and high-throughput optimisation” (Communications Chemistry, 2025).

Key:
Experiment in all cases: log2 ratio of Biotin-Ahx-Ub-VS probe labelling (fragment/DMSO); higher = less target engagement (more negative = stronger competition), active = hit call of the paper (q ≤ 0.05, log2 ratio ≤ -1)
Conditions in all cases: compound concentration: 200 uM; treatment time: 3 h
USP34 = USP34 (UniProt Q70CQ2)
Chain of USP34 (Q70CQ2 whole entry, the tested form may be a part): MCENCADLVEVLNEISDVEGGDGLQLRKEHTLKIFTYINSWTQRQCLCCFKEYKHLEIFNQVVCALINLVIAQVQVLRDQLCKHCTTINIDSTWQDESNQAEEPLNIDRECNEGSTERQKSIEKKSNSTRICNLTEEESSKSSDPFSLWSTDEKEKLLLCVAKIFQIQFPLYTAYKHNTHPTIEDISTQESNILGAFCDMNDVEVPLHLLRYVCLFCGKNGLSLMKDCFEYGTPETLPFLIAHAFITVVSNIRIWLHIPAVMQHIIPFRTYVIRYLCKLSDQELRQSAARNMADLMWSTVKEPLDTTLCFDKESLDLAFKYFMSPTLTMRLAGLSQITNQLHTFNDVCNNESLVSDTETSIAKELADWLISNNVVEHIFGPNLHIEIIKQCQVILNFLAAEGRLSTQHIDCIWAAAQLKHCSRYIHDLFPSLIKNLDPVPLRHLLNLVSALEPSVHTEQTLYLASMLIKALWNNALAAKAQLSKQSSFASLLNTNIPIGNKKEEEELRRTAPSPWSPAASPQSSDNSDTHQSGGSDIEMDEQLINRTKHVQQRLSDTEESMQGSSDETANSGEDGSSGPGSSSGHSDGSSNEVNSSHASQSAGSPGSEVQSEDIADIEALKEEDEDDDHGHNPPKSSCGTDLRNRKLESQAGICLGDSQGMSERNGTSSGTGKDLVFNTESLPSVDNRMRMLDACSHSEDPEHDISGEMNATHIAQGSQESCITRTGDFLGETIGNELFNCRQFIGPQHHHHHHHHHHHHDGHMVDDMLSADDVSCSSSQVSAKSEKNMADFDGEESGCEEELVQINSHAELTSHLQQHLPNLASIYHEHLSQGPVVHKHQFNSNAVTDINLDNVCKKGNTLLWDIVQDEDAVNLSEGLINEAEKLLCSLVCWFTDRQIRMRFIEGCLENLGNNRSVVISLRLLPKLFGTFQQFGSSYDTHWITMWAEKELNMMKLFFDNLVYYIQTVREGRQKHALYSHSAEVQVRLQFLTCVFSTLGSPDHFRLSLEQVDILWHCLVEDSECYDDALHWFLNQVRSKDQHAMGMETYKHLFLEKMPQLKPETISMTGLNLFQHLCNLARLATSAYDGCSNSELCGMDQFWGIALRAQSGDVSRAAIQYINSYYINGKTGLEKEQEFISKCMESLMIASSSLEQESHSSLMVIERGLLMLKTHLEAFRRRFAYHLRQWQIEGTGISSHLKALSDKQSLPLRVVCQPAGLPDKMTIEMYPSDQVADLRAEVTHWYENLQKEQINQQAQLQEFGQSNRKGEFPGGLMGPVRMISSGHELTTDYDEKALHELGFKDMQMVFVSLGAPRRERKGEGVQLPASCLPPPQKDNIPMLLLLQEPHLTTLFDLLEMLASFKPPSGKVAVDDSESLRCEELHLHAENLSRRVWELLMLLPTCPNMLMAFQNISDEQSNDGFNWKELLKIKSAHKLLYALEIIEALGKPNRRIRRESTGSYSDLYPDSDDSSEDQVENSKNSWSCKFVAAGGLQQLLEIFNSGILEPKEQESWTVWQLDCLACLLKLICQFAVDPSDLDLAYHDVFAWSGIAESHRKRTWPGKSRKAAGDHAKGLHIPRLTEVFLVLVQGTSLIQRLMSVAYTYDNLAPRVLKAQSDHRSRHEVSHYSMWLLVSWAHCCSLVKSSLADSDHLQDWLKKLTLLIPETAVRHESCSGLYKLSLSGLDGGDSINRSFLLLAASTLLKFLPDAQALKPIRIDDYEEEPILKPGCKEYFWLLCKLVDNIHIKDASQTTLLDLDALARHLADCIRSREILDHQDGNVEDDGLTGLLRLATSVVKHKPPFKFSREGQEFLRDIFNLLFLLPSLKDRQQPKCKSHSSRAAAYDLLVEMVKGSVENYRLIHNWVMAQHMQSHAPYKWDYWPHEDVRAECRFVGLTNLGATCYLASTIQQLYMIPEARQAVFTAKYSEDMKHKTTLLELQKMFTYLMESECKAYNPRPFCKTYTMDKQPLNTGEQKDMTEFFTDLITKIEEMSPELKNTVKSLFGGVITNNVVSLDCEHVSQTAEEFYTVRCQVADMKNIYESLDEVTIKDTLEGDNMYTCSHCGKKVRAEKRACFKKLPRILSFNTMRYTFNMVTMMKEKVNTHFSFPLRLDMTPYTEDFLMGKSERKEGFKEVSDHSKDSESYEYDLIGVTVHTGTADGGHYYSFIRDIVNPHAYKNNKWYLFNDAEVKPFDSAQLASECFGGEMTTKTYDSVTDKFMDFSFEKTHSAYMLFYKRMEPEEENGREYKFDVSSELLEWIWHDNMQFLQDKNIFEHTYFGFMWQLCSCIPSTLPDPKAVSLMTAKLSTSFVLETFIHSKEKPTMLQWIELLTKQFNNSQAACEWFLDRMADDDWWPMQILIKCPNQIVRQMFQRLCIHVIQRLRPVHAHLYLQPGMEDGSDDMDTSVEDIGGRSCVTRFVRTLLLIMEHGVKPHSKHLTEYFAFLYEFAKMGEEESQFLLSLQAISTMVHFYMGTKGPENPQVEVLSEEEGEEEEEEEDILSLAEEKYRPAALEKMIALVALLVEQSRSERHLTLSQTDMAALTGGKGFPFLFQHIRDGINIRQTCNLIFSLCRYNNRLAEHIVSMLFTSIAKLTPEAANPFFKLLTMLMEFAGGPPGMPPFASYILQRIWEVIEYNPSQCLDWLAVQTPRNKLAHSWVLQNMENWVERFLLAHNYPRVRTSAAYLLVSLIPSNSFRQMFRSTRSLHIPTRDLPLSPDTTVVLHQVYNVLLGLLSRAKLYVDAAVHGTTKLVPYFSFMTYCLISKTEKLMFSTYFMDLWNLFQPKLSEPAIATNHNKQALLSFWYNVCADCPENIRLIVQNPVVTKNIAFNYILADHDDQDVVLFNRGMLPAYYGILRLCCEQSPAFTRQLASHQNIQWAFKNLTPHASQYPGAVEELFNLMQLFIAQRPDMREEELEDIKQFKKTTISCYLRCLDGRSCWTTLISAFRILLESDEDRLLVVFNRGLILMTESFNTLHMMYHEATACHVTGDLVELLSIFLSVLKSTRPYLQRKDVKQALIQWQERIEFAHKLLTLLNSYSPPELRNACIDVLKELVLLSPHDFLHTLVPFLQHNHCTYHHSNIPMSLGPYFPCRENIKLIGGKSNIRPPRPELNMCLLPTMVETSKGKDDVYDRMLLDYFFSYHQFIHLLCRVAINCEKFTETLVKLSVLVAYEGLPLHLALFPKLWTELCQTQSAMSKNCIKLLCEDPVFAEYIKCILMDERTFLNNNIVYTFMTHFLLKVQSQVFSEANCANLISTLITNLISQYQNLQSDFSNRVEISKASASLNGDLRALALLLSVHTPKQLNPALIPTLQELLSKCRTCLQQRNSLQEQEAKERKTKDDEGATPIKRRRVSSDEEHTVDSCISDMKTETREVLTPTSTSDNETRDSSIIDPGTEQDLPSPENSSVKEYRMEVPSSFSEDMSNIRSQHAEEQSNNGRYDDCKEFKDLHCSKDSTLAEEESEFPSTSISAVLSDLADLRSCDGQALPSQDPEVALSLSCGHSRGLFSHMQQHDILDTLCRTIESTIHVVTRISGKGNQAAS
Method in brief: (§1)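 The table lists average log2 ratios of fragment over vehicle, from an unpaired t-test on global-median-normalised Spectronaut label-free quantities. Proteins with ≥2 unique peptides were used. Samples were HEK293T lysate (495 µg) treated in triplicate with fragment at 200 µM or vehicle for 3 h, then with Biotin-Ahx-Ub-VS (0.5 µM final) for 1 h, with labelled DUBs NeutrAvidin-enriched and run by diaPASEF LC-MS/MS.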

USP36 = target: T1, USP36 (UniProt Q9P275)
T1 sequence (whole entry): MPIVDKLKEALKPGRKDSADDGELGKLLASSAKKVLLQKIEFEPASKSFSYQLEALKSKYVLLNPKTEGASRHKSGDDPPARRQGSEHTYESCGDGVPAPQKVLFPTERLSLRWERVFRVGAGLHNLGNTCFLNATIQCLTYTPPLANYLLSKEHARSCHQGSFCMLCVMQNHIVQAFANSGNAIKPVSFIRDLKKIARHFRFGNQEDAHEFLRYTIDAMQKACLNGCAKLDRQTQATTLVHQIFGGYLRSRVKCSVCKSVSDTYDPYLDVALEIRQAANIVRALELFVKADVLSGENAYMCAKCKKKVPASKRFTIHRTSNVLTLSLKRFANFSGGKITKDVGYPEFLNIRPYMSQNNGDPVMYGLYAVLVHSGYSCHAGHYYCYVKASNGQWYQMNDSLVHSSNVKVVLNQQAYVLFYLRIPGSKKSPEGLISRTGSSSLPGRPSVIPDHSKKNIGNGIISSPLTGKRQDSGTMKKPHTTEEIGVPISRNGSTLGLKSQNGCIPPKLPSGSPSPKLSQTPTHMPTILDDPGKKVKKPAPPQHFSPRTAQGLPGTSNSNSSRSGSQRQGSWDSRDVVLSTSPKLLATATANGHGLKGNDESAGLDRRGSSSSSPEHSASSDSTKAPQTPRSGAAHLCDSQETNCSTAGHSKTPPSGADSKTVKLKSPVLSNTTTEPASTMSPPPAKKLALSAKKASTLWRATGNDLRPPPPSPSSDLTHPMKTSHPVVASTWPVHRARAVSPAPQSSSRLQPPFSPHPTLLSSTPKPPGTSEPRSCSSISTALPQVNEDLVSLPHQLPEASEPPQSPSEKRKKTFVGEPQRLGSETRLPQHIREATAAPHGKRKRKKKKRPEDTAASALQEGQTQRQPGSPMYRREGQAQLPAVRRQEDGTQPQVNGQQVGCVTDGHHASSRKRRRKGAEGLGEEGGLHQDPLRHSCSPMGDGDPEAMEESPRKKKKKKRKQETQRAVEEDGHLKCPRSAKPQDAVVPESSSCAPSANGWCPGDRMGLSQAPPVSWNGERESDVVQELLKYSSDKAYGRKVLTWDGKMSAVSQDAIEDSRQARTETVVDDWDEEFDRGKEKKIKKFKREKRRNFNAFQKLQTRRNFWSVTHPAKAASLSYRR
Method in brief: as §1

USP38 = target: T2, USP38 (UniProt Q8NB14)
T2 sequence (whole entry): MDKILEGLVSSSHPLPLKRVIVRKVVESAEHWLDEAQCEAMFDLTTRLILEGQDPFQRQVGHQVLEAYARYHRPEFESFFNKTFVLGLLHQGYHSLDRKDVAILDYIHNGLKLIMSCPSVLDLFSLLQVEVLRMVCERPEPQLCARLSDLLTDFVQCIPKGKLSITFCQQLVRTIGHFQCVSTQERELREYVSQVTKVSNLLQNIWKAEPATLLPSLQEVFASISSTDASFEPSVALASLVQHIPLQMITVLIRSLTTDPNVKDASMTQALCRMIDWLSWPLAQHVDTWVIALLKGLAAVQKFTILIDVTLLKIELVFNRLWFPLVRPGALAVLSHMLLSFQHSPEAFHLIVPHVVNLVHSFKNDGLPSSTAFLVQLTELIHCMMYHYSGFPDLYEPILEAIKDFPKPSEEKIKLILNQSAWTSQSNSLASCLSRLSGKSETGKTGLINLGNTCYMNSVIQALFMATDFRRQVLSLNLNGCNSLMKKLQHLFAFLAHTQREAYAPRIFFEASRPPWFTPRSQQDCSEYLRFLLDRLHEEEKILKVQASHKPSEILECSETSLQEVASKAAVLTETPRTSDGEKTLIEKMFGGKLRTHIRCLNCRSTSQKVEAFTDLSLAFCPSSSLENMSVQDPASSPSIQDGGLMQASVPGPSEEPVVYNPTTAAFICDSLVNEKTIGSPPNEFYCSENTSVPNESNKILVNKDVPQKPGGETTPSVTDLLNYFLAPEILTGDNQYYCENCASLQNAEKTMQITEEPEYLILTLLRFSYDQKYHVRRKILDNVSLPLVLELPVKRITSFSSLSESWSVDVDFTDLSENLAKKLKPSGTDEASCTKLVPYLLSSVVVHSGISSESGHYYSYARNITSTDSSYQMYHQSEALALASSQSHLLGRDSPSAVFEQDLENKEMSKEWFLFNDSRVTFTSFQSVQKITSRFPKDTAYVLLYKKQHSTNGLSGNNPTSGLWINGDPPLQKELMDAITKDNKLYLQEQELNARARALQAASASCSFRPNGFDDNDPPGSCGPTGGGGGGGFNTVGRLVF
Method in brief: as §1

USP39 = target: T3, USP39 (UniProt Q53GS9)
T3 sequence (whole entry): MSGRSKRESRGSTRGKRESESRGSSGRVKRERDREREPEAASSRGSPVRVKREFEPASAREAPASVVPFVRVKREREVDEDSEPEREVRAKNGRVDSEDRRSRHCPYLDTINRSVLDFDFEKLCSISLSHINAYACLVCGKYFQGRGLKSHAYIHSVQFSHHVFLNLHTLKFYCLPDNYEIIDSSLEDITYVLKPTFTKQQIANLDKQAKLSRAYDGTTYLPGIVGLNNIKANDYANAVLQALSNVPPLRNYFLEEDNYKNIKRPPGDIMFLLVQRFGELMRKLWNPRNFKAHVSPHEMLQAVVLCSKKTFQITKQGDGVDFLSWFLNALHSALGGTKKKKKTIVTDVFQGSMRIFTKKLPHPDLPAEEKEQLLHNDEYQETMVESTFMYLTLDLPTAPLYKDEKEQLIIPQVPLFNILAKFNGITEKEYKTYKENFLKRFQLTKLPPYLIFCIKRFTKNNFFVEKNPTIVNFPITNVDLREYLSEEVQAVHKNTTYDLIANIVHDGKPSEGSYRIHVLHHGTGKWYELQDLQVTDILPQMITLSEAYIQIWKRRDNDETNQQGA
Method in brief: as §1

USP4 = target: T4, USP4 (UniProt Q13107)
T4 sequence (whole entry): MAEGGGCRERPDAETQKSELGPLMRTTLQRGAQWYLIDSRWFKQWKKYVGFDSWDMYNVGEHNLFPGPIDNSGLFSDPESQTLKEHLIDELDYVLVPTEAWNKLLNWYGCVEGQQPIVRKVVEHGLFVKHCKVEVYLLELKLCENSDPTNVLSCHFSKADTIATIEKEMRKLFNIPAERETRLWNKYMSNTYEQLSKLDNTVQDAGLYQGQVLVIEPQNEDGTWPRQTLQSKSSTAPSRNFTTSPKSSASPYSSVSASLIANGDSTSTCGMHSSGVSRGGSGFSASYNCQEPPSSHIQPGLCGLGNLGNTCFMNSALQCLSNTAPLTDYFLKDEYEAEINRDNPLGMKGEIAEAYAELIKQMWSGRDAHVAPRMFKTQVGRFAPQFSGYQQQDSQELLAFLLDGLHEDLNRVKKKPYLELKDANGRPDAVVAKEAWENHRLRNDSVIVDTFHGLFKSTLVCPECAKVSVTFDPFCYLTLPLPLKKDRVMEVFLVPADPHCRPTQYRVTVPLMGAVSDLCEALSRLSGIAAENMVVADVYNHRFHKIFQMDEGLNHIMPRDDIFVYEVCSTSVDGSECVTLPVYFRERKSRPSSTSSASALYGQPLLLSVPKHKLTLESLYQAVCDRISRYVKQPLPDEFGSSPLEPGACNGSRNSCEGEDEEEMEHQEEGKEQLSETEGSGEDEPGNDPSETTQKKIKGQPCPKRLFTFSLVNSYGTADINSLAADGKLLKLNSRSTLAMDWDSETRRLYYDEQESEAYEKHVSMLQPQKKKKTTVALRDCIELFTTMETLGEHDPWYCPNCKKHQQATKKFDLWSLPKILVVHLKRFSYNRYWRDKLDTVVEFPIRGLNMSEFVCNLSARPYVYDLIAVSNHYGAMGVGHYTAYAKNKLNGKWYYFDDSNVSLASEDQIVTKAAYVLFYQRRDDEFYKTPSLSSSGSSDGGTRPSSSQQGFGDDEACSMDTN
Method in brief: as §1

Measured: log2 ratio of Biotin-Ahx-Ub-VS probe labelling

O=C(CCl)Nc1cc2c(cc1Cl)OCCCO2
inactive: USP34 0.0191 | USP36 -0.11 | USP38 0.0869 | USP39 0.0922 | USP4 0.154
